# High-throughput results deposited in PubChem by several laboratories.
# Most compounds without a hit are left out; they make up all but 3.1% or so of the library.
# UHRF1 MBD2 ctr: blocks human UHRF1 binding to methylated DNA. Q96T88. UHRF1 binding to methylated oligo, TR-FRET. inhibition, % at 4.4 µM. 0.75% of 370,000 active; in the data active = inhibition above about 21%;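 note: UHRF1 SRA domain binding a hemimethylated CpG hairpin DNA probe; 0% = median of test compound wells and 100% = reference inhibitor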
# KLK7 zymogen act: proKLK7 (human) activation, primary screen; activation, % at 7 µM; purified proKLK7, EDANS-DABCYL substrate fluorescence; 100% is mature enzyme control, 0% vehicle; P49862; 0.9% of 370,000 active;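 active = activation above the mean of all tested compounds plus 3 SD, computed per campaign excluding outliers beyond control limits, cut at about 13% in these data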
# Target sequence (P49862 whole entry, looked up): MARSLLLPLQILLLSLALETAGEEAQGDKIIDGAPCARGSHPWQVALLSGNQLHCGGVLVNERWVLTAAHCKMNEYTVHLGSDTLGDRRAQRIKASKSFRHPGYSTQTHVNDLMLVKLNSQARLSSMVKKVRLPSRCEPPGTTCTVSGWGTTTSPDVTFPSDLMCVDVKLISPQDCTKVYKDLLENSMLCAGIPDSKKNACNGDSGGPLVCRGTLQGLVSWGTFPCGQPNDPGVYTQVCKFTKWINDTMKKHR
# LEDGF integ inh: blocks HIV-1 LEDGF/p75-dependent DNA integration; TR-FRET IN-LEDGF/p75 DNA integration, Eu/Cy5; inhibition, % at 3.7 µM; 0.64% of 370,000 active; AID 743269;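 active = inhibition above the screen-wide mean plus 3 SD, cut at about 13% in these data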;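 note: signal is the Cy5 over europium emission ratio at 671 and 618 nm; 0% = plate median of compound wells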
# Neddyl block: blocks human cullin neddylation. P61081+Q13564. TR-FRET cullin neddylation, biochemical. calls only at 25 µM. 0.58% of 360,000 active. AID 651699; in the data active = inhibition above about 36%
# MBD2 DNA inh: blocks human MBD2 binding to methylated DNA | inhibition, % at 4.4 µM | AID 686964 | 0.31% of 370,000 active | Q9UBB5 | TR-FRET, MBD2 binding to methylated oligonucleotide; in the data active = inhibition above about 13%
# Rin1-Abl PPI inh: inhibitors of human Rin1-Abl protein interaction | P00519+Q13671 | TR-FRET Rin1/Abl binding, biochemical | inhibition, % at 7.35 µM | 0.4% of 360,000 active; in the data active = inhibition above about 5%, passing the limit was not always enough
# * marks the source's active call; other numbers are inactive results; i = inactive; nt = no result shown; + = active, no number.
SMILES,UHRF1 MBD2 ctr,KLK7 zymogen act,LEDGF integ inh,Neddyl block,MBD2 DNA inh,Rin1-Abl PPI inh
O=C(c1ccco1)N1CCN(C(c2cccs2)c2nnnn2C2CCCCC2)CC1 (stereo not drawn),86*,0,2,i,4,1
Cc1cc(Nc2ccccc2)c2c([N+](=O)[O-])cc(C)c(C)c2n1,-4,0,3,i,-4,1
C#CCOCCOCCOCCNc1nc(N2CCN(C(=O)CCCCCCCCCCNC(=O)Cn3cc(CCCCCN)nn3)CC2)nc(N2CCN(C(=O)CCCCCCCCCCNC(=O)[C@@H]([C@H](C)O)n3cc(C)nn3)CC2)n1,nt,nt,nt,i,nt,11*
COc1ccc(N=Nc2ccc(O)c3ncccc23)cc1,-5,0,-6,i,-3,0
Cc1cc(Cl)ccc1NNC(N)=S,22*,0,1,i,7,0
Cc1ccc(S(=O)(=O)N2CCC(C(=O)N[C@H](C(=O)N3CCN(C)CC3)C(C)C)CC2)cc1,22*,0,-2,i,1,-2
CCCCC(=O)Nc1cccc(NC(=S)NC(=O)C(C)C)c1,-1,0,0,i,2,1
CCOC(=O)c1cc(NC(=O)c2cccs2)ccc1N1CCOCC1,4,1,-4,i,1,-3
CCCc1nc2c3ccccc3ccn2c1Cc1cccc(Cl)c1,24*,1,-2,i,11,0
Clc1ccc(-n2c(SCc3cccc4ccccc34)nnc2-c2ccccn2)cc1,1,0,-5,nt,1,nt
CC(NCC1COc2ccccc2O1)C(=O)NCc1ccccc1 (stereo not drawn),25*,1,1,i,9,1
O=c1cc(-c2ccc(O)c(O)c2)oc2cc(O[C@@H]3O[C@H](CO)[C@@H](O)[C@H](O)[C@H]3O)cc(O)c12,nt,nt,nt,i,nt,24*
NCC12CC3CC(C1)CC(c1ccc(Cl)cc1)(C3)C2,21*,0,-4,i,5,4
COc1cc2c(cc1OC)CN(c1ccc(C(N)=O)cc1[N+](=O)[O-])CC2,-3,0,-2,i,-9,-5
COc1ccc(/C=C/C(=O)NCc2cccnc2)cc1,-4,0,3,i,-4,-4
COc1ccc2nc(NC(=O)c3ccco3)sc2c1,-5,2,3,+,2,3
CCOC(=O)Cn1nc(/C=C/c2ccc(C(C)C)cc2)ccc1=O,-2,-2,3,+,-6,2
O=C1C[C@@H](c2ccccc2)N=C2N(CC3CC3)C/C(=C/c3ccccc3)N12,-3,1,3,nt,4,nt
CC(=O)c1cccc(OCc2cc(C(=O)NC3CCN(Cc4ccccc4)CC3)no2)c1,21*,0,-4,i,9,5
Cc1cc(=O)oc2c3c(cc(OCC(=O)NCc4ccccc4)c12)OC(C)(C)CC3,-1,-14,1,nt,0,1
Cc1ccc(C)c(N(C(=O)c2snc(C(N)=O)c2N)C(C(=O)NCC2CCCO2)c2cccs2)c1 (stereo not drawn),7,-10,3,nt,-2,0
Cc1c(C(=O)Nc2ccc(F)c(F)c2)oc2ccc(S(=O)(=O)N3CCCCC3)cc12,23*,0,-3,i,4,1
Clc1ccc(N2CCN(Cc3c[nH]c4ncccc34)CC2)cc1,23*,0,-1,i,-3,1
O=C(O)CCC(=O)N1N=C(c2cccs2)CC1c1cn(-c2ccccc2)nc1-c1ccccc1 (stereo not drawn),-2,0,2,+,1,1
CC(C)CN1Cc2ccccc2Oc2cc(Br)ccc2S1(=O)=O,3,-1,3,i,-8,-2
SMILES,UHRF1 MBD2 ctr,KLK7 zymogen act,LEDGF integ inh,Neddyl block,MBD2 DNA inh,Rin1-Abl PPI inh
COc1cc(-c2c(C(=O)c3ccccc3)[nH]c(N)c2C(N)=O)ccc1F,95*,0,2,i,1,nt
CCOc1ccc(S(=O)(=O)N(CC(=O)N/N=C/c2ccc(-c3ccc([N+](=O)[O-])cc3)o2)c2ccccc2)cc1,28*,0,6,i,12,0
O=C(COC(=O)c1ccc(F)cc1F)Nc1cccc(S(=O)(=O)N2CCOCC2)c1,-1,1,-1,i,3,2
Cc1ccc(NC(=O)N2CCCC2C(=O)NCc2ccc(Cl)cc2)cc1 (stereo not drawn),6,1,6,i,3,3
COC(=O)C1=C(C)NC2=C(C(=O)C(C(=O)OC)C(c3ccc(OC)cc3)C2)C1c1ccccn1 (stereo not drawn),5,-1,-1,+,5,-6
CNC(=O)NNC(=O)c1nc(-c2ccccc2)c(C)o1,1,0,-2,i,7,-3
O=[N+]([O-])c1cccc(NC(=S)N2CCCC2)c1,27*,0,2,i,7,0
O=C(Nc1cccc(O)c1)C(=O)Nc1ccccn1,68*,0,0,i,0,-1
O=C(COC(=O)c1ccc(Cl)nc1)NCCc1ccccc1,0,0,1,i,-1,3
COC(=O)c1cc(-c2ccc(C)cc2)c(=O)n2c1CCC2,0,0,-9,nt,-4,nt
Oc1c(CN2CCOCC2)cc(CN2CCOCC2)cc1CN1CCOCC1,24*,-1,-7,i,3,0
CCOC(=O)C1(C)CCCN(C(=O)c2cc(C)oc2C)C1 (stereo not drawn),-2,0,6,i,-6,5
O=C(CCS(=O)(=O)c1ccccc1Cl)NCCC1=CCCCC1,-3,1,0,i,-6,0
C#CCOCCOCCOCCNc1nc(N2CCN(C(=O)CCCCCCCCCCNC(=O)Cn3cc(C[C@@H](C)O)nn3)CC2)nc(N2CCN(C(=O)CCCCCCCCCCNC(=O)[C@@H]([C@H](C)CC)n3cc(CCCCCN)nn3)CC2)n1,nt,nt,nt,i,nt,10
Cc1ccc(S(=O)(=O)N2CCCCC2)cc1NC(=O)c1cc(F)c(F)c(F)c1F,22*,0,2,i,10,1
S=C(NCCc1ccccc1)N1CCCC1,27*,0,4,i,2,2
CCS(=O)(=O)N1CCN(c2ccc(S(=O)(=O)N3CCOCC3)cc2)CC1,31*,0,-3,i,5,-1
Cn1cncc1C#Cc1ccc2cc(C(C)(C)O)oc(=O)c2c1,1,-11,-3,i,4,-3
C=C(C)CCC(C)N1CCC(n2nccc2NC(=O)CCCc2ccccc2)CC1 (stereo not drawn),21*,0,1,i,2,1
CS(=O)(=O)N(CC(=O)N1CCCCCC1)c1ccc(Cl)cc1,29*,0,7,i,-2,-3
CC(NC(=O)c1ccc(CS(=O)(=O)c2cccc(C(F)(F)F)c2)o1)c1ccc2c(c1)OCCO2 (stereo not drawn),42*,-1,-5,i,2,2
CSc1nnc(CNS(=O)(=O)c2ccc(Cl)cc2)n1C,26*,0,-1,i,-3,-5
COc1ccc(CNC(=O)N[C@@H](CC(C)C)C(=O)O)cc1OC,26*,0,-3,i,11,-1
COc1cc(/C=N/NC(=O)CC2C(=O)NN=C2C)ccc1O (stereo not drawn),-2,-4,74*,i,0,-3
Cc1ccc(S(=O)(=O)NCC(C)n2cncn2)cc1C (stereo not drawn),1,0,-4,i,8,3
